Records with an inconclusive call do not appear. Some compounds were tested as several samples or in several runs, with calls that do not always agree. Active and inactive are the calls of the source. How the source made its calls: active means hit-call score of the fitted dose curve at least 0.9, where 1 is the maximum; inconclusive means response in the unintended direction; inactive means score below 0.9.

Chain of human Matrix Metalloproteinase-9 (MMP9), MMP9 (gene 4318) (P14780 whole entry, looked up): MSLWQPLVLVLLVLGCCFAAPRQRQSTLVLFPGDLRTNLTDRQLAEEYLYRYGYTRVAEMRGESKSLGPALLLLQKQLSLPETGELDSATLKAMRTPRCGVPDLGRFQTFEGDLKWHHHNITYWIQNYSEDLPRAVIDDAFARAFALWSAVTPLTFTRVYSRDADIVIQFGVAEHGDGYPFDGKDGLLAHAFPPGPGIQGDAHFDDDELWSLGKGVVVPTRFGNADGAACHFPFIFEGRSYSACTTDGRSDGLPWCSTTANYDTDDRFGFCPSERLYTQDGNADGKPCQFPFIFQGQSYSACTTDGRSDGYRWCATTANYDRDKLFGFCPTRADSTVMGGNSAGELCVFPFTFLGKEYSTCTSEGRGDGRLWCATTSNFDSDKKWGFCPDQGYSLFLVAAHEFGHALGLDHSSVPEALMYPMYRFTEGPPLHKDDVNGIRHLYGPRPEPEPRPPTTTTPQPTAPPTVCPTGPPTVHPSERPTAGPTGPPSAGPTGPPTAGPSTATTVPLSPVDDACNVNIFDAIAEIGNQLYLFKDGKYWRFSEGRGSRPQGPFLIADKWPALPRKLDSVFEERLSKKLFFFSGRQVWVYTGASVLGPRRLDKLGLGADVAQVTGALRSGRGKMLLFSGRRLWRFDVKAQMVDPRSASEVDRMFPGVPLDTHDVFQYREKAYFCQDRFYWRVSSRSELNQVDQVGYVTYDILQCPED
Chain of human Matrix Metalloproteinase-1 (MMP1), MMP1 (gene 4312) (P03956 whole entry, looked up): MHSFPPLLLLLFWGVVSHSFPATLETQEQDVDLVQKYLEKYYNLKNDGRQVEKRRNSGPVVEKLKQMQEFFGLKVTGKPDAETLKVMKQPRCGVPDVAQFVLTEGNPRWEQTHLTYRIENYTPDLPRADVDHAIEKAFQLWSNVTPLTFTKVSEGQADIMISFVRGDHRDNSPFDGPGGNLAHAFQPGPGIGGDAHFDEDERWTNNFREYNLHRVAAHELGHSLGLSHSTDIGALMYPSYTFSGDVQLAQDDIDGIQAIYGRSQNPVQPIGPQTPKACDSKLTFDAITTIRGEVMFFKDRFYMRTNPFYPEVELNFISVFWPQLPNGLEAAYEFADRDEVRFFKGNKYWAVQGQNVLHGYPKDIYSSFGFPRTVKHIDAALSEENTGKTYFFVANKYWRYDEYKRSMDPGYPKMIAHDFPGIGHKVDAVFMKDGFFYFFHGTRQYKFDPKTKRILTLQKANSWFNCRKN

The target in one assay is human Matrix Metalloproteinase-1 (MMP1), MMP1 (gene 4312) (UniProt P03956). Briefly: NVS_ENZ_hMMP1: NovaScreen (NVS) Enzymatic Assay for human Matrix Metalloproteinase-1 (MMP1) (AID 2283181). On the procedure:
NVS_ENZ_hMMP1 is a biochemical, single-readout assay that uses extracted gene-proteins in a cell-free assay. Measurements were taken 1 hour after chemical dosing in a 96-well plate.NVS_ENZ_hMMP1 is one of one assay component(s) measured or calculated from the NVS_ENZ_hMMP1 assay. It is designed to make measurements of enzyme activity, a form of enzyme reporter, as detected with fluorescence intensity signals by Fluorescence technology.Data from the assay component NVS_ENZ_hMMP1 was analyzed into 1 assay endpoint. This assay endpoint, NVS_ENZ_hMMP1, was analyzed in the positive analysis fitting direction relative to DMSO as the negative control and baseline of activity. Using a type of enzyme reporter, loss-of-signal activity can be used to understand changes in the enzymatic activity as they relate to the gene MMP1. Furthermore, this assay endpoint can be referred to as a primary readout, because this assay has produced multiple assay endpoints where this one serves a enzymatic activity function. To generalize the intended target to other relatable targets, this assay endpoint is annotated to the protease intended target family, where the subfamily is matrix metalloproteinase.
Binding assays used specific radioligands (tritiated, iodinated) with non-radioactive competitive displacement ligands in agonist or antagonist protocols (as indicated) and various reference compounds and inhibitors to titrate specific binding to receptors and transporters. Most enzyme assays (CYPs, kinases, phosphatases, proteases, HDACs) used recombinant protein and specific substrates (fluorescence mostly, some colorimetric and radioactive) and inhibitors, followed by a biochemical separation of substrate and product. All assays for the biochemical HTS were initially run in duplicate at a single concentration (10 uM for CYP450 assays and 25 uM for all others). Assay-chemical combinations meeting a pre-defined threshold (e.g., 30% inhibition and other criteria defined below) were then run in singleton concentration-response format with maximum concentration of 20 uM for CYPs and 50 uM for all others. Each assay was run with positive and negative controls, and concurrent controls on every plate. The follow-up (secondary) screen tested active chemical-pairs in concentration series, as well as a few additional assays not tested in the primary screen, some selected negative inactives, and several cases re-run in the concentration series for confirmatory purposes.
`O=C(O)C(Cl)(Cl)Cl`: the outcome was inactive.

Regarding `C=C(C)C(=O)[O][Sn]([CH2]CCC)([CH2]CCC)[CH2]CCC`, the AC50 is 3.07 µM (active).

Turning to `CC(=O)[O][Hg][c]1ccccc1`, the AC50 is 6.38 µM (active).

As for `CCN1CCC2(CC1)COc1cc3c(cc12)N(C(=O)c1ccc(-c2ccc(-c4nnc(C)o4)cc2C)cc1)CC3`, the call was inactive.

For another assay, the target named is human Matrix Metalloproteinase-9 (MMP9), MMP9 (gene 4318) (UniProt P14780). Briefly: NVS_ENZ_hMMP9: NovaScreen (NVS) Enzymatic Assay for human Matrix Metalloproteinase-9 (MMP9) (AID 2283190).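 Further: cell-free recombinant MMP9 protease activity read by fluorescent substrate signal; active means inhibition seen as loss of fluorescence signal versus DMSO.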 A digest of the protocol:
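Inhibition was scored as loss of fluorescence signal against DMSO controls. The recombinant protease was exposed to chemicals for 1 hour before reading; initial testing used 25 uM in duplicate.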
For the compound `Nc1ccc(-c2ccc(N)c(Cl)c2)cc1Cl`, the AC50 is 0.597 µM (active).

For the compound `ClC1=C(Cl)[C@]2(Cl)[C@H]3[C@H]([C@H]4C=C[C@H]3C4)[C@@]1(Cl)C2(Cl)Cl`, the AC50 was 102 µM (active).

For the compound `COc1cc(-c2ccc(N)c(OC)c2)ccc1N`, the AC50 is 15.7 µM (active) and the outcome was inactive.

With `CN(C)P(=O)(N(C)C)N(C)C`, the AC50 is 6.94 µM (active).

Take `NC(=S)Nc1ccccc1`: the AC50 was 29.4 µM (active).

As to `Clc1ccc(C2(Cn3cncn3)CC(Br)CO2)c(Cl)c1` (stereo not given), the result was inactive.

As for `CCOC(=O)/C=C(C)/C=C/C[C@@H](C)CCCC(C)C`, the compound was called inactive.

Take `O=C(OC1CCCCC1)c1ccccc1C(=O)OC1CCCCC1`: the AC50 is 1.86 µM (active).

As for `Nc1cccc(Cl)c1`, the AC50 is 0.226 µM (active).

As for `CCN1CCC2(CC1)COc1cc3c(cc12)N(C(=O)c1ccc(-c2ccc(-c4nnc(C)o4)cc2C)cc1)CC3`, the AC50 is 4.37 µM (active).

The next assay has as its target human Phosphodiesterase 5 (PDE5), PDE5A (gene 8654) (UniProt O76074). Briefly: NVS_ENZ_hPDE5: NovaScreen (NVS) Enzymatic Assay for human Phosphodiesterase 5 (PDE5) (AID 2283194). A digest of the protocol: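 Screening began in duplicate at 25 uM, with actives taken into concentration-response. Enzyme activity of recombinant PDE5 toward its substrate was measured at 1 h by fluorescence mobility-shift detection, relative to DMSO controls.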
In the case of `CC(=O)[O][Hg][c]1ccccc1`, the compound was called inactive.

Consider `CCN1CCC2(CC1)COc1cc3c(cc12)N(C(=O)c1ccc(-c2ccc(-c4nnc(C)o4)cc2C)cc1)CC3`, for which the outcome was inactive.

`CC(C)(C)CC(C)(C)c1ccc(O)cc1`: the result was inactive.

In another assay the target is human Phosphodiesterase 10 (PDE10), PDE10A (gene 10846) (UniProt Q9Y233). Briefly: NVS_ENZ_hPDE10: NovaScreen (NVS) Enzymatic Assay for human Phosphodiesterase 10 (PDE10) (AID 2283195). A digest of the protocol: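 Biochemical single-readout PDE10A assay, cell-free, extracted protein. Compounds first screened at 25 uM in duplicate, hits then titrated to 50 uM max. Activity measured after 1 h; loss-of-signal fitted against DMSO negative control.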
Chain of human Phosphodiesterase 10 (PDE10), PDE10A (gene 10846) (Q9Y233 whole entry, looked up): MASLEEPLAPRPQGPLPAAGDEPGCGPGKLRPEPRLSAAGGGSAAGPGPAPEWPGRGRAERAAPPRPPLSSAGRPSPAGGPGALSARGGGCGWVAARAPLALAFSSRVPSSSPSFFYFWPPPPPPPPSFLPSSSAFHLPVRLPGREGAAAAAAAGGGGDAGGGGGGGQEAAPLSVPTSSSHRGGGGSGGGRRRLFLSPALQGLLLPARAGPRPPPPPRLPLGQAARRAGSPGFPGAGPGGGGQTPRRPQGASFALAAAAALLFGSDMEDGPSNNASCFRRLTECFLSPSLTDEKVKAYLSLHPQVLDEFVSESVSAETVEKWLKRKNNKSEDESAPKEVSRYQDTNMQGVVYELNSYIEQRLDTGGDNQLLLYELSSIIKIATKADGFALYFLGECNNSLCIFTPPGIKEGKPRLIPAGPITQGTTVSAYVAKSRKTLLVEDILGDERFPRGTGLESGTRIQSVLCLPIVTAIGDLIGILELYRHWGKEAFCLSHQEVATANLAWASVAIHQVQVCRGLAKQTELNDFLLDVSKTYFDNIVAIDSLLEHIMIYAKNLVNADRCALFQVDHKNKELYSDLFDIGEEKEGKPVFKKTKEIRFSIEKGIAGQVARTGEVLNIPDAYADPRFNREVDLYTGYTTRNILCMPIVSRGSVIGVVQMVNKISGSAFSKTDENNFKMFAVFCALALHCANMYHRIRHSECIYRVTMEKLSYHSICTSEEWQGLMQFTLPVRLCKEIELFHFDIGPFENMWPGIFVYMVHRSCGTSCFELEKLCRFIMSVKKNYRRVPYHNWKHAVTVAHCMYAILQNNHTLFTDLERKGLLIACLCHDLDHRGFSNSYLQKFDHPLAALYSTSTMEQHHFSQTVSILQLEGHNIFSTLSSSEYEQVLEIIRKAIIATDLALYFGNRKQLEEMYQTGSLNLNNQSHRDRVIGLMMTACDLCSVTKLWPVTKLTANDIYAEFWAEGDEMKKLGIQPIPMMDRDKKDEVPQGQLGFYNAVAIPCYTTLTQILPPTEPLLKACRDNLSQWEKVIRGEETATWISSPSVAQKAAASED
Take `Nc1cccc2ccccc12`: the AC50 was 9.86 µM (active).

For the compound `Nc1ncc([N+](=O)[O-])s1`, the call was inactive.

`Nc1ccc(Cl)cc1C(=O)c1ccccc1`: the call was inactive.

On to `CCCCC(CC)CO[N+](=O)[O-]` (stereo not given), for which the compound was classed as inactive.

In the case of `COc1cccc(C=O)c1`, the call was inactive.

Consider `ClC1=C(Cl)[C@]2(Cl)[C@@H]3[C@@H](Cl)[C@@H](Cl)C[C@@H]3[C@@]1(Cl)C2(Cl)Cl`, for which the call was inactive.

As to `O=Cc1cccc(Oc2ccccc2)c1`, the compound was called inactive.

For the compound `ClCCBr`, the compound was called inactive.

`O=C(Cl)c1ccc(Cl)cc1`: the compound was classed as inactive.

As to `CN(CCCC(=O)c1cccnc1)N=O`, the result was inactive.

In the case of `CC(C)c1ccc(CO)cc1`, the compound was classed as inactive.

As for `CC(Br)C(=O)O` (stereo not given), the outcome was inactive.

The record behind these values is PubChem BioAssay (EPA / NIEHS).
